# Laboratory results as given in article PMC7862700, “An all-to-all approach to the identification of sequence-specific readers for epigenetic DNA modifications on cytosine”.
# Experiments:
# Assay in all cases: DAPPL (digital affinity profiling via proximity ligation, sequencing); 10 mM Tris-HCl pH 7.5, 50 mM NaCl, 1 mM DTT, 4% glycerol, room temperature, 30 min; GST-TFs on glutathione beads, 16-mer random dsDNA library, 0.1% formaldehyde crosslink after washing; high values mean tight binding
# FLI1 = target: T1, FLI1 (Homo sapiens, UniProt Q01543 1-452); conditions: protein: recombinant; tags: N-terminal GST; dsDNA, one strand shown
# T1 sequence: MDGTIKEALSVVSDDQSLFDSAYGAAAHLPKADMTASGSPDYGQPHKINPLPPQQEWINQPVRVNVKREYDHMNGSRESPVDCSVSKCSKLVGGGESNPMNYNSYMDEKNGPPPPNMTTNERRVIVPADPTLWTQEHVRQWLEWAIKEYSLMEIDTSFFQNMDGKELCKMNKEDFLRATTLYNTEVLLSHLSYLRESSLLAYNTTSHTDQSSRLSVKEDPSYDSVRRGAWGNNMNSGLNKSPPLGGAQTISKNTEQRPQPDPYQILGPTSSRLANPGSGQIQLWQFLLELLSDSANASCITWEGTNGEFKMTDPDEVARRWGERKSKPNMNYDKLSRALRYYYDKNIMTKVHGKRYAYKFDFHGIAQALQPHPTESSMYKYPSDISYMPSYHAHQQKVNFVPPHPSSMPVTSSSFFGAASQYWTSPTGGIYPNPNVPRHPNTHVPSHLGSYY
# Procedure, shortened: (§1)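 Binding signal is defined as a hexamer's read frequency for one factor over its frequency for the tag-only sample. To obtain reads, GST-fused human transcription factors were expressed in yeast, captured on glutathione beads, barcoded with DNA and pooled with that sample. Pools met 200 nmole of a 16-mer random double-stranded DNA library in Tris/NaCl/DTT/glycerol buffer for 30 min at room temperature before washing, 0.1% formaldehyde crosslinking, proximity ligation (BsaI/T4 ligase, 1 h, 37 °C), PCR and Illumina NextSeq500 sequencing.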
# ELK1 = target: T2, ELK1 (Homo sapiens, UniProt P19419 1-428); conditions: protein: recombinant; tags: N-terminal GST; dsDNA, one strand shown
# T2 sequence: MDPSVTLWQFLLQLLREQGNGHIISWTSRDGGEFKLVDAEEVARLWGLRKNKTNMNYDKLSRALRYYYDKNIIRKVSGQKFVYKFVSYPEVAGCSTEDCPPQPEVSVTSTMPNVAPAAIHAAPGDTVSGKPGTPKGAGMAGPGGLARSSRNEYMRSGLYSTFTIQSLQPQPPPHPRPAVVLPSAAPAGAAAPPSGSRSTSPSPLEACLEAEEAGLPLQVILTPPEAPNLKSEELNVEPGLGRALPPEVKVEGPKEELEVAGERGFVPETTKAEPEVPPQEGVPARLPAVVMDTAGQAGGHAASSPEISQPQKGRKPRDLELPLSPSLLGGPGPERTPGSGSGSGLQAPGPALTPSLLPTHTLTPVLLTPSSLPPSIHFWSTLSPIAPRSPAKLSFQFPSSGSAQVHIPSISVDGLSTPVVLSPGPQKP
# Procedure, shortened: as §1
# GABPA = target: T3, GABPA (Homo sapiens, UniProt Q06546 1-454); conditions: protein: recombinant; tags: N-terminal GST; dsDNA, one strand shown
# T3 sequence: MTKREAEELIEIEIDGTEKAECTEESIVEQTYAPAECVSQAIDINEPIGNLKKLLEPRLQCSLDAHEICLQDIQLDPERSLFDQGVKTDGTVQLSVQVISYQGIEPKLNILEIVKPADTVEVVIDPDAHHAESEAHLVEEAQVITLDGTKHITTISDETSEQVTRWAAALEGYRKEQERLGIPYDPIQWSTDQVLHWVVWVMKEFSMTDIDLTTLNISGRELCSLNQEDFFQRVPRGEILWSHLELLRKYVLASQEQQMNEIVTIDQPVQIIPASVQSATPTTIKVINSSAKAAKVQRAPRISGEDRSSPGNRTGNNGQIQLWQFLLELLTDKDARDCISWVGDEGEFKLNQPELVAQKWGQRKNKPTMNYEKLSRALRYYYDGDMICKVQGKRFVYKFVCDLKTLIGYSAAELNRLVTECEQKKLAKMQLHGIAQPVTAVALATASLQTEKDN
# Procedure, shortened: as §1
# ERG = target: T4, ERG (Homo sapiens, UniProt P11308 1-479); conditions: protein: recombinant; tags: N-terminal GST; dsDNA, one strand shown
# T4 sequence: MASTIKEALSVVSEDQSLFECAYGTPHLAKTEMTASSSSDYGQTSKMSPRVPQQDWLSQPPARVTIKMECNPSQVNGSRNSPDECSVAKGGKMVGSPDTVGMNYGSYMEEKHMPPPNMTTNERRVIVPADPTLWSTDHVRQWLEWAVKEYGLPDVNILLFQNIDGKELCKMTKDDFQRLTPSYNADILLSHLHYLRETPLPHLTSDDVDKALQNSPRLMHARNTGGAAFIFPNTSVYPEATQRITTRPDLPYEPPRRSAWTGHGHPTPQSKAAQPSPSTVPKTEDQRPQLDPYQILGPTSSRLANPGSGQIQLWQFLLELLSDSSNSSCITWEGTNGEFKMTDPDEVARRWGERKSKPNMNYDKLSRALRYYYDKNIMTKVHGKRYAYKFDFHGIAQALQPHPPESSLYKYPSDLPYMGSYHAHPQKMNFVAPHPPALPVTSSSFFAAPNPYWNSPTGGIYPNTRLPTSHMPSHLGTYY
# Procedure, shortened: as §1
# ELF1 = ELF1 (Homo sapiens, UniProt P32519 1-619); conditions: protein: recombinant; tags: N-terminal GST; dsDNA, one strand shown
# Procedure, shortened: as §1
# EHF = target: T5, EHF (Homo sapiens, UniProt Q9NZC4 1-300); conditions: protein: recombinant; tags: N-terminal GST; dsDNA, one strand shown
# T5 sequence: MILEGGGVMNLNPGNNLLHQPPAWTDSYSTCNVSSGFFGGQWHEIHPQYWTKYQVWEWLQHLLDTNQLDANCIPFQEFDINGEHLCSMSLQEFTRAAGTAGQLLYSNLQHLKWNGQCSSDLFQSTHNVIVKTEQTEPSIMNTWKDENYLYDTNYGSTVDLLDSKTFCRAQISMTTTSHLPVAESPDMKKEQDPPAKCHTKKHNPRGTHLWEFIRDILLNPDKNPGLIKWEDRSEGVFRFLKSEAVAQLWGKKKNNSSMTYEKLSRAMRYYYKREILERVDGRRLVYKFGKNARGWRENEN
# Procedure, shortened: as §1
# SPI1 = SPI1 (Homo sapiens, UniProt P17947 1-270); conditions: protein: recombinant; tags: N-terminal GST; dsDNA, one strand shown
# Procedure, shortened: as §1
# SPIB = SPIB (Homo sapiens, UniProt Q01892 1-262); conditions: protein: recombinant; tags: N-terminal GST; dsDNA, one strand shown
# Procedure, shortened: as §1
# ELK3 = target: T6, ELK3 (Homo sapiens, UniProt P41970 1-407); conditions: protein: recombinant; tags: N-terminal GST; dsDNA, one strand shown
# T6 sequence: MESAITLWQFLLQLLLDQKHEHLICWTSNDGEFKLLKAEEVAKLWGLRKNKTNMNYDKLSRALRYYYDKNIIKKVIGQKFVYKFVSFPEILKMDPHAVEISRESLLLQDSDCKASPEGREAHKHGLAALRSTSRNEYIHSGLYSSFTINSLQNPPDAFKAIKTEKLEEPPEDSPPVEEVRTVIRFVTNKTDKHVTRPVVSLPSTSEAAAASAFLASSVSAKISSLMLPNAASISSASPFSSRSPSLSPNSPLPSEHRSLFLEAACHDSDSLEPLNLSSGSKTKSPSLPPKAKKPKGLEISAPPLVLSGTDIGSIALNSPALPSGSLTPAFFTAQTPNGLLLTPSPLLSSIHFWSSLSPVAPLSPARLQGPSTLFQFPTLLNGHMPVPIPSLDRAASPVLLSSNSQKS
# Procedure, shortened: as §1
# FEV = target: T7, FEV (Homo sapiens, UniProt Q99581 1-238); conditions: protein: recombinant; tags: N-terminal GST; dsDNA, one strand shown
# T7 sequence: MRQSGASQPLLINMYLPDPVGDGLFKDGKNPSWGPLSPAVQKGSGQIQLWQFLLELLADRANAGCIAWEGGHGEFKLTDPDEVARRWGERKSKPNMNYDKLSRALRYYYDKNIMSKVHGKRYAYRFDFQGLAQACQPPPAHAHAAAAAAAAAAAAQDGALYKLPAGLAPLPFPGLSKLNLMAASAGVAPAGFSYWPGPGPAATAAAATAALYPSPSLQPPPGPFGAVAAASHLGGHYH
# Procedure, shortened: as §1
# ETV5 = ETV5 (Homo sapiens, UniProt P41161 1-510); conditions: protein: recombinant; tags: N-terminal GST; dsDNA, one strand shown
# Procedure, shortened: as §1
# HSF1 = HSF1 (Homo sapiens, UniProt Q00613 1-529); conditions: protein: recombinant; tags: N-terminal GST; chain copies: 3; dsDNA, one strand shown
# Procedure, shortened: as §1
# SPIC = target: T8, SPIC (Homo sapiens, UniProt Q8N5J4 1-248); conditions: protein: recombinant; tags: N-terminal GST; dsDNA, one strand shown
# T8 sequence: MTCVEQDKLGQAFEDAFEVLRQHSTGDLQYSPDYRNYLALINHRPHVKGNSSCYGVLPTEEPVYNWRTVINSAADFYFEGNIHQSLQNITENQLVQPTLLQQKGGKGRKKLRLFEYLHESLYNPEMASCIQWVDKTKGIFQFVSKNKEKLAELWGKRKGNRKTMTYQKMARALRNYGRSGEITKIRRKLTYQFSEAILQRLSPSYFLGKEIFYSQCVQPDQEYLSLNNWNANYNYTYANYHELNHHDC
# Procedure, shortened: as §1
# ELF4 = ELF4 (Homo sapiens, UniProt Q99607 1-663); conditions: protein: recombinant; tags: N-terminal GST; dsDNA, one strand shown
# Procedure, shortened: as §1
# ELK4 = target: T9, ELK4 (Homo sapiens, UniProt P28324-2 1-405); conditions: protein: recombinant; tags: N-terminal GST; dsDNA, one strand shown
# T9 sequence: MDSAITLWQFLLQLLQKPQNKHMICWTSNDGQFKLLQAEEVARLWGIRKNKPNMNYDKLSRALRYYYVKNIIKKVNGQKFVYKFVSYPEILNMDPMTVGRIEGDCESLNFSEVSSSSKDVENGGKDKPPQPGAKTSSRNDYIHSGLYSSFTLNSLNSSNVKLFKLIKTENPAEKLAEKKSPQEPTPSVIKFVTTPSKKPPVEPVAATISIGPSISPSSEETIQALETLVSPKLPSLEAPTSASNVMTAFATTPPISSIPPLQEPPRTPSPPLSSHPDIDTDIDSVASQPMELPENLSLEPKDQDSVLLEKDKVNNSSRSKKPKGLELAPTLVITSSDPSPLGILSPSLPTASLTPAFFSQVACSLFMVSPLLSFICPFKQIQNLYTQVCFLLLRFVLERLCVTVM
# Procedure, shortened: as §1
# ETV2 = target: T10, ETV2 (Homo sapiens, UniProt O00321 1-342); conditions: protein: recombinant; tags: N-terminal GST; dsDNA, one strand shown
# T10 sequence: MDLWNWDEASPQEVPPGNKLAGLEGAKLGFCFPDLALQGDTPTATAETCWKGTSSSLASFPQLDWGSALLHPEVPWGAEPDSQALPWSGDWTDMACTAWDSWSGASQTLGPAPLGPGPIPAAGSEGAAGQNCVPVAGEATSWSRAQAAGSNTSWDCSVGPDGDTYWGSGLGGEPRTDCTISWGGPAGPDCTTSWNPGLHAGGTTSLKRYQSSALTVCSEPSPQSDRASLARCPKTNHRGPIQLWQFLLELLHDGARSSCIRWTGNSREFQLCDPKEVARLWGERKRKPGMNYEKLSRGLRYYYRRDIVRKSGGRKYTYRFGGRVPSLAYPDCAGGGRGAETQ
# Procedure, shortened: as §1
# ELF3 = target: T11, ELF3 (Homo sapiens, UniProt P78545 1-371); conditions: protein: recombinant; tags: N-terminal GST; dsDNA, one strand shown
# T11 sequence: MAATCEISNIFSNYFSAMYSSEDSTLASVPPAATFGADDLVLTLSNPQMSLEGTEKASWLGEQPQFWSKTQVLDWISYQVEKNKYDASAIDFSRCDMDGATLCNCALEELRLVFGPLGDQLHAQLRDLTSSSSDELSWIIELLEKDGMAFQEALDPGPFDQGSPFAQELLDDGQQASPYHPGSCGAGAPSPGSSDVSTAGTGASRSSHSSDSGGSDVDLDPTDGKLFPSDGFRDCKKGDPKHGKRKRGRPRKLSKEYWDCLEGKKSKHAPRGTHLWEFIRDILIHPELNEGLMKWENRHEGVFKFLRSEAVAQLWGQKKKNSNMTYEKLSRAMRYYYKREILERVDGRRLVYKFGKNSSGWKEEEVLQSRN
# Procedure, shortened: as §1
# CRX = CRX (Homo sapiens, UniProt O43186 1-299); conditions: protein: recombinant; tags: N-terminal GST; dsDNA, one strand shown
# Procedure, shortened: as §1
# ETV1 = ETV1 (Homo sapiens, UniProt P50549 1-477); conditions: protein: recombinant; tags: N-terminal GST; dsDNA, one strand shown
# Procedure, shortened: as §1
# ELF4, sequence (Q99607 whole entry): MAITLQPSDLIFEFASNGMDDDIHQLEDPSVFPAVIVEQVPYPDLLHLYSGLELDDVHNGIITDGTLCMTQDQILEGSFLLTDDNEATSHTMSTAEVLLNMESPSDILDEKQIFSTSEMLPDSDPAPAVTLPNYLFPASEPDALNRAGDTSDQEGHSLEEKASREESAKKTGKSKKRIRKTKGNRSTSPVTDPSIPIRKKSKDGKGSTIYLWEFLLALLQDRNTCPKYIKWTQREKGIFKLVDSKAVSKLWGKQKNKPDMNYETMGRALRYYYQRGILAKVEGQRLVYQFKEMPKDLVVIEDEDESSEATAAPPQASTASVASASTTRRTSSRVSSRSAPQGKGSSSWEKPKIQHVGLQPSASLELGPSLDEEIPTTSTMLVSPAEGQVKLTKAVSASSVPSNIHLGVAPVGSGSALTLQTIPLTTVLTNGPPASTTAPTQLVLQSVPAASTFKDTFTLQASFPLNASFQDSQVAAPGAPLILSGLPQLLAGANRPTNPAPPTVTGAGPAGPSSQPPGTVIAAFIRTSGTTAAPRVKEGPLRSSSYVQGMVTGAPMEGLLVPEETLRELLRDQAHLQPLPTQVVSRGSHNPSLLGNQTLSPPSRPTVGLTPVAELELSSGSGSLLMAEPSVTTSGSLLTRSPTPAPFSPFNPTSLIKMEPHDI
# HSF1, sequence (Q00613 whole entry): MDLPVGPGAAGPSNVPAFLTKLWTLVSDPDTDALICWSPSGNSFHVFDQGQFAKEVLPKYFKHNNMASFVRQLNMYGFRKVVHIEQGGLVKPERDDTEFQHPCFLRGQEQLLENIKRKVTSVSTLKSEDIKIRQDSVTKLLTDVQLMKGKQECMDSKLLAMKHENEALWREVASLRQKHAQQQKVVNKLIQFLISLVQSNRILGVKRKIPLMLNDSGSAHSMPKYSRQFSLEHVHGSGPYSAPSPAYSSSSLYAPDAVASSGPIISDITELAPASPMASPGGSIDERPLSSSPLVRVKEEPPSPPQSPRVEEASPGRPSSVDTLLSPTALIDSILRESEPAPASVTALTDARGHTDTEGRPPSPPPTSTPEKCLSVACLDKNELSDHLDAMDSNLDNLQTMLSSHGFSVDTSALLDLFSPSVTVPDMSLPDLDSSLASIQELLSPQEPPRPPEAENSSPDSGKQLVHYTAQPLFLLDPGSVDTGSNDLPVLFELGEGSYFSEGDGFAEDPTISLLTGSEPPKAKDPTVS
# CRX, sequence (O43186 whole entry): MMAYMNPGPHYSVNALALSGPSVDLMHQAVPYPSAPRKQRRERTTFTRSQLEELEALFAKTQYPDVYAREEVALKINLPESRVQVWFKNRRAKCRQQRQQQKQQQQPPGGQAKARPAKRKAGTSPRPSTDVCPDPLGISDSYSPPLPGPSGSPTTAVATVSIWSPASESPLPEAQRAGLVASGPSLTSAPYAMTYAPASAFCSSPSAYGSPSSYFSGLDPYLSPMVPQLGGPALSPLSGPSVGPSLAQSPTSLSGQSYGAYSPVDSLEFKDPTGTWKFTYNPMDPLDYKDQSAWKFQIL
# ELF1, sequence (P32519 whole entry): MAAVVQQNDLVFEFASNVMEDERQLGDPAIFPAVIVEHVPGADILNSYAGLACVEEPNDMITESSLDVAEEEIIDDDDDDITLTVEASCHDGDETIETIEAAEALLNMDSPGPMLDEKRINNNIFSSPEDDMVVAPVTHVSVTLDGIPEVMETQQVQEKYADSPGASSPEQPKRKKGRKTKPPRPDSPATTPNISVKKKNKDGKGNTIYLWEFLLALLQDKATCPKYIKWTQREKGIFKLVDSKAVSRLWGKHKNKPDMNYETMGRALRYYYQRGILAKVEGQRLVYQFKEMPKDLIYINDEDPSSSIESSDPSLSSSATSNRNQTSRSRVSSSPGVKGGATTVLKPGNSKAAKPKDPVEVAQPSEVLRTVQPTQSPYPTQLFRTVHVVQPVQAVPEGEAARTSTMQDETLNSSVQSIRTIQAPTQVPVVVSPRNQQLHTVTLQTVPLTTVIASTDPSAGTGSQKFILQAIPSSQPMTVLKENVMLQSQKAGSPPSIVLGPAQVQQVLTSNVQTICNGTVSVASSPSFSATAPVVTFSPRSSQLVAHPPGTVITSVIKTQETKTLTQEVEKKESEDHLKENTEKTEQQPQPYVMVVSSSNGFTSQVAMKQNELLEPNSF
# ETV5, sequence (P41161 whole entry): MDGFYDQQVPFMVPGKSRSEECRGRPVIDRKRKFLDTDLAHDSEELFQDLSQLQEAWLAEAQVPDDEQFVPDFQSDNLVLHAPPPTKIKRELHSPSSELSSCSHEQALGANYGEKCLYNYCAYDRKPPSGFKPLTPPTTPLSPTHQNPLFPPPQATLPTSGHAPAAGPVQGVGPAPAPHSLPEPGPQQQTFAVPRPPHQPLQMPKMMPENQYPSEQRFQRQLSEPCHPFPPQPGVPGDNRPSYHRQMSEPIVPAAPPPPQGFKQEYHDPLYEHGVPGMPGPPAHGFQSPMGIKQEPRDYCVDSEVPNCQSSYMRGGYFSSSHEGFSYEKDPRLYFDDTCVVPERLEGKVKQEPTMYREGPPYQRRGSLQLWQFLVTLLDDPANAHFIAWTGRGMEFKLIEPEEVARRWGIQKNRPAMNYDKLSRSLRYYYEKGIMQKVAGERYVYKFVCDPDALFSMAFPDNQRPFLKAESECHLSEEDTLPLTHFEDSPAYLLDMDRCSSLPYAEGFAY
# SPIB, sequence (Q01892 whole entry): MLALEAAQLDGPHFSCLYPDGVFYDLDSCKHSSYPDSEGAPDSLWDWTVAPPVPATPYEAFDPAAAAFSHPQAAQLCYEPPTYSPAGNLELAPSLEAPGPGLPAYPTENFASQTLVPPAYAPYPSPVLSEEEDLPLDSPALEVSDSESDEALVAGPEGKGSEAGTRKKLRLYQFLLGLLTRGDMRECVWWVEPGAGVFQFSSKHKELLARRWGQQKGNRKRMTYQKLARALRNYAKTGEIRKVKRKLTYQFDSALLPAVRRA
# ETV1, sequence (P50549 whole entry): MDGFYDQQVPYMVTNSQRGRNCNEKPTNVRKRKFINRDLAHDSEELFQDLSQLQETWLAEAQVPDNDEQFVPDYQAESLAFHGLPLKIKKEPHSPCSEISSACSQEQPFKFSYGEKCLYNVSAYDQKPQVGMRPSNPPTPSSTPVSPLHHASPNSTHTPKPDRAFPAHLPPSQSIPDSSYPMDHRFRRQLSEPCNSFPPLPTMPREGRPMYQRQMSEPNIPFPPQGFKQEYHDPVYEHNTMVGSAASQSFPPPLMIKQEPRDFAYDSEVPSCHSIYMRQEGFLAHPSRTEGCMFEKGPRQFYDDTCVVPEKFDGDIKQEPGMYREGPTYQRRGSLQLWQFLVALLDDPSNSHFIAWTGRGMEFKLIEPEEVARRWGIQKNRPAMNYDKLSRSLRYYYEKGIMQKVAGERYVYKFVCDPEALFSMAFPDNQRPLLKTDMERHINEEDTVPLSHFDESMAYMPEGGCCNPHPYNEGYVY
sequence,measurement,setting,value
TGATCT,binding signal,FLI1,"1.21 fold enrichment (6-mer frequency, TF over GST control)"
same,binding signal,ELK1,"1.33 fold enrichment (6-mer frequency, TF over GST control)"
same,binding signal,GABPA,"1.18 fold enrichment (6-mer frequency, TF over GST control)"
same,binding signal,ERG,"1.22 fold enrichment (6-mer frequency, TF over GST control)"
same,binding signal,ELF1,"1.18 fold enrichment (6-mer frequency, TF over GST control)"
same,binding signal,EHF,"1.22 fold enrichment (6-mer frequency, TF over GST control)"
same,binding signal,SPI1,"1.15 fold enrichment (6-mer frequency, TF over GST control)"
same,binding signal,SPIB,"1.28 fold enrichment (6-mer frequency, TF over GST control)"
same,binding signal,ELK3,"1.23 fold enrichment (6-mer frequency, TF over GST control)"
same,binding signal,FEV,"1.12 fold enrichment (6-mer frequency, TF over GST control)"
same,binding signal,ETV5,"1.21 fold enrichment (6-mer frequency, TF over GST control)"
same,binding signal,HSF1,"1.66 fold enrichment (6-mer frequency, TF over GST control)"
same,binding signal,SPIC,"1.19 fold enrichment (6-mer frequency, TF over GST control)"
same,binding signal,ELF4,"1.16 fold enrichment (6-mer frequency, TF over GST control)"
same,binding signal,ELK4,"1.37 fold enrichment (6-mer frequency, TF over GST control)"
same,binding signal,ETV2,"1.21 fold enrichment (6-mer frequency, TF over GST control)"
same,binding signal,ELF3,"1.25 fold enrichment (6-mer frequency, TF over GST control)"
same,binding signal,CRX,"1.86 fold enrichment (6-mer frequency, TF over GST control)"
same,binding signal,ETV1,"1.2 fold enrichment (6-mer frequency, TF over GST control)"
